MARV entry inh = blocks Marburg virus binding to or entry into cells; Marburg virus pseudotyped entry inhibition, cell reporter; Potency, µM (doses to about 37.8 µM), for the others: at the top dose activity change, negative = inhibition, hits mostly inhibitors; hit rate 1.8% among 300,000; calls by dose curve; tested in HEK293 cells; also: potency is read from the fitted curve at half-maximal effect; % is scaled to controls: 0 for no effect and ±100 for the full control effect
FMDV antiviral = foot and mouth disease virus antiviral activity. FMDV antiviral cell-based qHTS. Potency, µM (series often up to 57.9 µM), for inactives: at the highest dose activity change, negative = inhibition, usual class: inhibitors. hit rate 1.2% among 410,000. AID 1159524; calls by dose curve; tested in HEK293T cells; also: read-out not given here; potency is read from the fitted curve at half-maximal effect; % is scaled to controls: 0 for no effect and ±100 for the full control effect; nearly all actives have a fitted effect of over 45% in size
Lassa entry inh = inhibitors of Lassa virus binding or cell entry. Lassa virus pseudotype entry inhibition, cell reporter. Potency, µM (series often up to 37.9 µM), without a hit: at the highest dose activity change, negative = inhibition, actives largely listed as inhibitors. hit rate 1.2% among 300,000. AID 540256; calls by dose curve; tested in HEK293 cells; also: potency is read from the fitted curve at half-maximal effect; % is scaled to controls: 0 for no effect and ±100 for the full control effect; nearly all actives have a fitted effect of over 50% in size
Cycloheximide cs = counter-screen for Shiga toxin inhibitors: cycloheximide protein synthesis inhibition. cell reporter, cycloheximide protein synthesis inhibition counterscreen. max response, %. hit rate 12% among 300,000. AID 2314; in the data active = max response mostly above about 13%, no sharp cut-off; inactive = mostly below about 14%; also: read at 38.3 µM for the half of the compounds with a filed dose; 0% is about no effect
Shiga toxin inh = blocks Shiga toxin action in Vero cells; Vero cells, Shiga toxin protein synthesis inhibition reporter; inhibition, % at 38.7 µM; hit rate 9.2% among 290,000; in the data active = inhibition mostly above about 28%, no sharp cut-off; inactive = mostly below about 43%; also: 0% is about no effect
HCV inhibitor = HCV inhibition | Huh7.5.1 HCVcc-Cre infection, luciferase reporter, 44 h | Potency, µM (highest dose often 41.8 µM), inactives show at the top dose activity change, negative = inhibition, usual class: inhibitors | hit rate 3.4% among 340,000 | AID 651820; active = well fitted inhibition curve with a large enough effect; inconclusive = small, poorly fitted or top-dose-only effect, or another doubt; inactive = no such curve, though single readings can be large or run the other way; also: potency is read from the fitted curve at half-maximal effect; % is scaled to controls: 0 for no effect and ±100 for the full control effect
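Antiviral activity was scored by luciferase reporter output from cells infected with HCVcc-Cre (~0.5 moi) in presence of compound, 44 h infection period, cells seeded 1,000/well 4 h prior.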
* marks the source's active call; other numbers are inactive results; u = inconclusive; x = no result shown; + = active, no number; ! = a repeat was not active; [ ] = dose if it differs, or a comment. This is a sample that favours compounds with a hit; in the whole collection about 13% have one here.

SMILES | MARV entry inh | FMDV antiviral | Lassa entry inh | Cycloheximide cs | Shiga toxin inh | HCV inhibitor
COc1cccc(CNc2ncnc3ccc(-c4c(C)noc4C)cc23)c1 | x | 0% | x | -6 | -4 | x
CCNc1sc(S(C)(=O)=O)nc1S(=O)(=O)c1ccc(C)cc1 | u | 17% | 7%[46.1 µM] | x | x | x
CCCc1c(C)nn(-c2ncccc2[N+](=O)[O-])c1C | 4%[46.1 µM] | -29% | 8%[46.1 µM] | 1 | -3 | 0%
Cc1cccc(C2=NN(c3ccccc3)[C@H](CO)[C@H]2C)c1 | x | x | x | 22 | + | x
COC(=O)C(=O)Nc1cccc2cccnc12 | x | x | x | -1 | -8 | x
Cc1cccc(C(=O)Nc2cccc3cccnc23)c1 | x | 65% | x | 45* | 70* | -5%
O=C(N/N=C/c1ccncc1)c1cc(-c2ccc(Br)s2)[nH]n1 | u | 5% | u | 32* | 40 | 11%
Cc1ccc(SCc2cn3cccnc3n2)cc1 | 29% | 27% | 15% | 41* | 57* | -10%
COc1cccc2sc(N(CCN(C)C)C(=O)c3ccc4c(c3)CCCC4)nc12 | u | 0% | u | -1 | 28 | u
CC(C)CN1C(=O)N(C)C(=O)C2N=CN=C21 (stereo unspecified) | 23% | x | x | x | x | x
CN1CCN(CCCN2c3ccccc3Sc3ccc(C(F)(F)F)cc32)CC1 | 6.5µM* | u | 13µM* | -3 | -16 | 14µM*!
COc1ccc(-c2nc(NC(=O)C3=NN(c4cccc(C)c4)C(=O)CC3)sc2C)cc1 | x | -17% | x | 17* | -5 | -13%
CCc1noc(C)c1C(=O)Nc1nc2ccc(F)cc2s1 | u | 7% | 15% | x | x | u
CC1(C)CC2CC(C)(CN2C(=O)CCCN2C(=O)c3ccccc3C2=O)C1 (stereo unspecified) | 0% | -1% | -8% | -2 | -10 | -15%
O=C(NCc1nc2ncc(Br)cc2[nH]1)c1ccccc1 | u | 26% | 3% | 15* | 48 | -1%
Cc1ccccc1C1c2[nH]c3ccccc3c2CCN1C(=O)c1ccc(=O)n(C)n1 (stereo unspecified) | u | 3% | u | -2 | 9 | 1%
CCc1ccc(/C=N/NC(=O)c2cc(-c3ccncc3)nc3ccccc23)s1 | u | -16% | u | -5 | 9 | u
Cn1c(=O)c2c(nc(CN3CCN(CCO)CC3)n2Cc2ccccc2Cl)n(C)c1=O | x | -12% | x | 1 | -3 | 5%
CS(=O)(=O)N(CC(=O)Nc1ccc2c(c1)OCO2)c1ccc(Cl)cc1 | 28% | 44% | -1% | 36* | 116* | 6%
Cc1cc(OCc2cn3cccnc3n2)ccc1Cl | u | 16% | u | 71* | 65* | u
CS(=O)(=O)N(CC(=O)Nc1ccccc1C(=O)NCc1ccccc1)c1ccc2c(c1)OCCO2 | 2% | 4% | -1% | 6 | 7 | u
O=C(Nc1ccc2ncccc2c1)c1ccccc1 | 6%[46.1 µM] | 1% | 26%[46.1 µM] | -1 | -3 | -1%
CCN(C(=O)c1cccc(Br)c1)c1ccccc1 | 3% | -20% | -20% | 1 | -5 | 16%
COc1ccc(C2c3[nH]c4ccccc4c3CCN2C(=O)c2ccc(=O)n(C)n2)c(F)c1 (stereo unspecified) | u | 34% | u | 26* | 34 | -1%
CC(NC(=O)c1ccc2nc[nH]c2c1)c1ccccc1 (stereo unspecified) | u | 5% | 1% | -2 | -9 | 3%
SMILES | MARV entry inh | FMDV antiviral | Lassa entry inh | Cycloheximide cs | Shiga toxin inh | HCV inhibitor
O=C(CN1CCCC(O)C1)N1c2ccccc2Sc2ccc(C(F)(F)F)cc21 (stereo unspecified) | -2% | u | -21% | -4 | -27 | 0%
COc1ccc(CN2CCC(C(=O)c3cccc(Cl)c3)CC2)cc1 | x | -14% | x | 1 | x | -9%
Cn1c(=O)c2c(nc(N3CCCCCC3)n2Cc2cccc3ccccc23)n(C)c1=O | u | 28µM* | -24% | -3 | 3 | u
COc1cccc(C(=O)C2CCCN(Cc3ccc(OC)c(Cn4cncn4)c3)C2)c1 (stereo unspecified) | u | -23% | -15% | -3 | 20 | u
CC(C)(C)NC(=O)c1cccc(NC(=O)c2ccc3c(c2)C(=O)N(C(C)(C)C)C3=O)c1 | u | 25µM* | u | 2 | 5 | u
O=C(CNC(=O)c1ccccc1O)N/N=C/c1cc(Br)ccc1OC(=O)/C=C/c1ccco1 | u | -30% | 5.6µM* | 6 | 26 | u
CCOC(=O)c1ccc(N=Cc2nc(-c3ccccc3)oc2OC(C)=O)cc1 | u | 30% | -28% | 10 | -4 | -28%
CC(C)Cn1c(SCC(=O)c2c(N)n(C)c(=O)n(C)c2=O)nc2ccccc21 | 2%[46.1 µM] | u | 12% | -1 | -7 | u
COc1ccccc1N(CC(=O)NCCSCc1cccc(C)c1)S(=O)(=O)c1ccccc1 | u | u | u | 5 | -24 | 13µM*
CCc1noc(C)c1C(=O)Nc1nc2ccc(S(C)(=O)=O)cc2s1 | -8% | 36% | -5% | x | x | -6%
CN(Cc1cn(C)nc1-c1ccc(Oc2ccccc2)cc1)Cc1cnc2ccccn12 | x | 11µM* | x | -2 | -13 | u
CCc1noc(C)c1C(=O)Nc1nc2c(C)cc(C)cc2s1 | u | -2% | 9% | x | x | 11µM*
CC(C)(C)N1C(=O)c2ccc(C(=O)Nc3ccc(O)cc3)cc2C1=O | u | u | -16% | 23* | 46* | u
CCc1nnc(NC(=O)COc2ccccc2[N+](=O)[O-])s1 | x | 53% | x | 10* | 18 | -11%
O=C(N/N=C/C(Br)=C/c1ccccc1)C1CC1 | -10%[46.1 µM] | 43% | -8% | 25* | 56* | -17%
CN1N=C(C(=O)N2CCc3c([nH]c4ccccc34)C2c2ccccc2Cl)CCC1=O (stereo unspecified) | u | 64% | u | 43* | 74* | -44%
Cc1nc2c(OCc3ccc(C#N)cc3)cccn2c1N(C)C(=O)CCC1CCCC1 | x | 22µM* | x | x | x | x
CC(=O)c1ccc(N2C(=O)C3C(C2=O)C(C(=O)c2ccc(Cl)cc2)N2CCCC32)cc1 (stereo unspecified) | u | u | -1% | 10 | 61 | -17%
O=C(N/N=C/c1cccnc1)C(O)c1ccccc1 (stereo unspecified) | 32% | 25% | -10% | -1 | 9 | 32%
Cc1cccc(NC(=O)Nc2ccc(Cl)c(Cl)c2)n1 | u | -35% | 10% | 27* | 72* | -25%
Cc1noc(C)c1S(=O)(=O)N(CC(=O)Nc1ccc2c(c1)OCO2)c1ccc(C(C)C)cc1 | x | -27% | x | -4 | -3 | 2%
Cc1nnnn1-c1cccc(C(=O)O)c1 | 13% | -17% | u | -6 | 25 | 13%
Cn1c(=O)c2c(nc(CN3CCN(CCO)CC3)n2Cc2cccc3ccccc23)n(C)c1=O | 12µM* | 0% | -19% | -1 | 16 | u
COc1cc(NS(=O)(=O)c2ccc(N/C=C\C(=O)c3ccc(OC)c(OC)c3)cc2)nc(OC)n1 | 11% | 48% | 6% | -1 | 4 | 12%
CN(CCN1CCOCC1)C(=O)c1cc(COc2ccc(F)cc2Cl)on1 | x | 5% | x | x | x | x
O=C(NCCc1ccccc1F)c1cc(COc2ccc(F)cc2F)on1 | x | 36% | x | x | x | x
CN(C)c1ccc(/C=C/C(=O)c2cccc(Br)c2)cc1 | 4% | 35% | 1% | 64* | 127* | -12%
CCOC(=O)c1ccc(NC(=O)CSc2nnc(Cc3cccs3)n2C)cc1 | 16% | -10% | 11% | -1 | -3 | u

High-throughput results from PubChem.
